Screens deposited in PubChem by several laboratories.
Rows were chosen to be rich in hits. Some 1.6% of all compounds tested hit in one or more screens of this group.
VLA-4 inh – inhibition in a human VLA-4 binding assay; P13612; VLA-4 expressing cells, ligand binding flow cytometry; inhibition, % (about 7 µM as worked out from the volumes in the protocol); 330,000 compounds, 0.2% hits; in the data active = inhibition above about 50%
PREPL inh – inhibitors of human prolyl oligopeptidase-like enzyme PREPL; recombinant PREPL, fluorescence polarization activity-based probe; inhibition, % at 5.96 µM; 320,000 compounds, 0.68% hits; in the data active = inhibition above about 43%;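 also: 0% = enzyme with DMSO and 100% = wells lacking enzyme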
Target sequence (Q4J6C6 whole entry, looked up): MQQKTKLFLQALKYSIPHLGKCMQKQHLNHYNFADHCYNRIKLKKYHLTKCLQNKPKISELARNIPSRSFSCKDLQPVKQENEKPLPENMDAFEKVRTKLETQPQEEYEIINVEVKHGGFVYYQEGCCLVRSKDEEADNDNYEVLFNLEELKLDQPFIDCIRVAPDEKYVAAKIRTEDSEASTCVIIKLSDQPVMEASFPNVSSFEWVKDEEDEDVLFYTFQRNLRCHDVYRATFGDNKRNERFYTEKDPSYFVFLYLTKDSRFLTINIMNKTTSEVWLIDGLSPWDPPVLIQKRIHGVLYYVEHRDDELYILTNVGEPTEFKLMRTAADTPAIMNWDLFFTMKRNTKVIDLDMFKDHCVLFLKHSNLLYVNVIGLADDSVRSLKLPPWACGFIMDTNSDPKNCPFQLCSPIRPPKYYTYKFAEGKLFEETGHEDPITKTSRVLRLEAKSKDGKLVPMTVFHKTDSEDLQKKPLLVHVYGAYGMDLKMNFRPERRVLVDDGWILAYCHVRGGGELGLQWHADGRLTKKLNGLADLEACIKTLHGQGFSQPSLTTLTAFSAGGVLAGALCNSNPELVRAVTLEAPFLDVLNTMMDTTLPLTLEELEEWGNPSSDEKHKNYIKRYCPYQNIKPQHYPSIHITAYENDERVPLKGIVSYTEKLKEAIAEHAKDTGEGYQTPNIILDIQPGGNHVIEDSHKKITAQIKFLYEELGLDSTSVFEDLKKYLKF
GASC-1 inh – inhibitors of human GASC-1 (JMJD2C) demethylase; Q9H3R0; GST-JMJD2C(1-420) H3K9me3 demethylation, DELFIA europium; 330,000 compounds, 0.069% hits; inhibition, % at 2.35 µM;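 active = more than half of a compound's replicate wells show inhibition beyond 50%, single wells judged on their own value; inconclusive = some, but no more than half, of replicates pass 50% inhibition; inactive = no replicate passes 50% inhibition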;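 also: signal counts dimethyl H3K9 product captured on neutravidin plate; 0% = median of DMSO wells and 100% = 0.3 times that DMSO median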
GRK2 aptamer HTS – inhibitors of human GRK2 displacing RNA aptamer. 330,000 compounds, 0.59% hits. P25098. inhibition of aptamer binding, % at 10 µM. bead flow cytometry, FAM-aptamer displacement from GRK2. AID 488847;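 active = inhibition of aptamer binding above 40%, roughly 3 SD of noise, on plates passing a quality check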;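 also: median bead fluorescence of bound FAM aptamer so fluorescent compounds give negative values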
Pemphigus Ab inh – human desmoglein-3 autoantibody binding inhibition | P32926 | DSG3-coupled beads, scFv-anti-DSG3-GFP binding, flow cytometry; stronger effect = lower value | binding (percent of control), % at 10 µM | 310,000 compounds, 0.48% hits | AID 588358;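 active = binding more than 3 SD below its plate's average and above zero; inconclusive = below that plate limit but binding exactly zero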;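 also: hits lower antibody fragment binding to DSG3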
GRK2 CP1 – human GRK2 inhibition confirmation, cherry pick 1. shares compounds with GRK2 aptamer HTS. 2,000 compounds, 4% hits. aptamer displacement, % at 10 µM. bead-bound GRK2, FAM-aptamer displacement, flow cytometry;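 active = aptamer displacement above 40%, near three times the noise of non-fluorescent compounds, on plates passing quality checks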;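 also: negative values mostly reflect intrinsic compound fluorescence rather than true enhancement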
Aptamer quench – fluorescent aptamer quenching in GRK2 counter-screen dose response. shares compounds with GRK2 aptamer HTS. Fluorescent RNA aptamer beads, flow cytometry; stronger effect = higher value. fluorescence change (kMESF span), kMESF (no concentration beside the values). 110 tested, under 10 active. AID 504521;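 active = compounds whose bead fluorescence drops by more than 37 kMESF across the dose range, marking them as dye quenchers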
Aptamer quench SP – aptamer fluorescence quenching in GRK2 counter-screen; shares compounds with GRK2 aptamer HTS; Carboxyfluorescein RNA aptamer on beads, flow cytometry quenching; stronger effect = lower value; fluorescence response (% of DMSO), % at 10 µM; 2,000 tested, under 10 active;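 active = compounds that quench the bead-bound fluorescent RNA probe, cutting fluorescence to under half of the solvent control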;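 also: counterscreen run without GRK2 so only probe quenching by compound is measured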
GRK2 CP2 – confirmation of human GRK2 inhibitors binding RNA aptamer site; inhibition of aptamer binding, % at 10 µM; shares compounds with GRK2 aptamer HTS; bead-bound GRK2, FAM-aptamer displacement, flow cytometry; 360 tested, under 10 active;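 active = inhibition of aptamer binding above 40%, about triple the noise seen with nonglowing compounds, on plates passing quality control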;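 also: negative values mostly come from compounds that fluoresce themselves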
FAM quench SP – quenches fluorescent RNA aptamer, GRK2 hit artifact; shares compounds with GRK2 aptamer HTS; 360 tested, under 10 active; AID 588494; fluorescence response vs DMSO, % at 10 µM; carboxyfluorescein RNA aptamer beads, flow cytometry quenching; stronger effect = lower value;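 active = response vs DMSO under 50%, meaning signal dropped by over half, treated as fluorescence quencher; inconclusive = no clear call, values can overlap the other calls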;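 also: labelled aptamer on streptavidin beads without GRK2 as a quench counter-screen; 100% = bead fluorescence of DMSO wells and lower means quenching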
* = called active by the depositor; ? = inconclusive; / = no result shown.

SMILES	VLA-4 inh	PREPL inh	GASC-1 inh	GRK2 aptamer HTS	Pemphigus Ab inh	GRK2 CP1	Aptamer quench SP	others
COc1ccccc1-n1cnnc1SCC(=O)Nc1ccccc1	7.7	-7.6	4.1	0.0	90.7	/	/
CC(C)(C)C1CCc2c(C(=O)NNC(=O)CCCC(=O)O)csc2C1 (stereo not drawn)	-4.5	13.7	-7.0	97.0*	97.6	-4.8	100.4
[O-]/C(=C(\C(=S)Nc1ccc(Cl)cc1)[n+]1ccccc1)c1ccc(OC(F)F)cc1	1.9	22.4	7.4	53.0*	96.5	0.8	105.1
O=C(CN1C(=O)NC(Cc2ccccc2)C1=O)Nc1ccccc1F (stereo not drawn)	39.7	7.6	-4.2	44.0*	102.2	/	/	GRK2 CP2=26.0;FAM quench SP=100.0
C=C(C)C(=O)Nc1cccc(C2=NOC3(C2)C[C@@H](C(N)=O)N(C(=O)c2ccc(Cl)cc2)C3)c1 (stereo partly drawn)	13.3	0.6	23.8	97.0*	/	91.7*	99.1	Aptamer quench=5.2
CCC(CC(C)(C)O)C(=O)NNC(=S)Nc1ccccc1 (stereo not drawn)	0.0	13.7	2.5	0.0	85.0	/	/
CCc1c(C)c(C#N)c2[nH]c3ccccc3n2c1=S	-8.2	29.4	-5.8	1.0	/	/	/
O=C(NCC1CCCO1)C1CCCN(Cc2cnn(-c3ccccc3)c2-n2cccc2)C1 (stereo not drawn)	14.5	0.2	-5.6	0.0	105.0	-7.0	97.7
O=C(NCCOc1nc(N2CCCCC2)nc(N2CCOCC2)n1)Nc1ccccc1	23.1	7.5	3.7	0.0	101.4	/	/
O=C(NCc1cccnc1)Nc1ccc2c(c1)OCO2	15.0	-3.1	4.0	0.0	102.2	/	/
O=C1NCCN(Cc2ccc(-c3ccccc3)cc2)C1CC(=O)N1CCN(CCO)CC1 (stereo not drawn)	4.0	29.8	-8.0	100.0*	107.3	0.1	81.5
CS(=O)(=O)c1ccc(NCCc2ccccn2)c([N+](=O)[O-])c1	5.4	-0.3	-9.9	60.0*	126.4	-1.5	96.8
C[C@H](NC(=O)c1[nH]cnc1C(=O)Nc1cccc(Cl)c1)c1ccccc1	1.3	-9.7	4.2	1.0	99.5	1.6	103.9
C=CCN(C(=O)CSc1nc2c(sc3ccccc32)c(=O)n1CCN(CC)CC)c1ccccc1	9.4	15.6	-2.3	0.0	113.7	/	/
C=CCn1c[n+](CC(=O)c2ccc(Br)s2)c2ccccc21	-0.2	21.7	4.7	57.0*	105.4	-3.6	103.3
CCC(=O)N1CCN(c2ccc(NC(=O)COc3ccc(C)cc3C)cc2)CC1	-2.9	41.8	-6.6	1.0	89.0	/	/
CCN(Cc1ccccc1)C(=O)COC(=O)c1cc(=O)[nH]c2ccccc12	1.7	-24.3	1.6	0.0	102.2	/	/
Cc1c(Cl)ccc(S(=O)(=O)NCCN2CCOCC2)c1Cl	3.7	-8.2	-6.5	3.0	106.6	/	/
CCOc1ccc(NC(=O)CN2CCN(C(=O)C3CCCO3)CC2)cc1 (stereo not drawn)	0.6	2.3	9.2	5.0	101.5	/	/
CCCCCCCc1c(O)nc(SCC(=O)O)[nH]c1=O	-3.0	10.9	-22.7	11.0	94.2	/	/
CCN(CC)C(=O)CSc1nc2sc3c(c2c(=O)n1CCCOC)CCC3	14.5	4.2	-13.2	0.0	102.0	/	/	GRK2 CP2=-13.8;FAM quench SP=100.0
Cc1cc(C)n2nc(C(=O)OCC(=O)c3cc(C)n(C)c3C)nc2n1	-30.8	3.3	-6.7	41.0*	82.7	26.1	99.7
CN1C[C@@H]2[C@@H]3C(=O)N(Cc4ccccc4)C(=O)[C@@H]3[C@](C)(C1=O)N2C(=O)c1ccc(C(C)(C)C)cc1	/	/	/	/	98.4	/	/
Cc1noc(C)c1COC(=O)C1(c2cccc(F)c2)CCCC1	-0.8	-1.3	-8.0	0.0	103.1	/	/
CN(C)CCCN(C(=O)CCS(=O)(=O)c1ccccc1)c1nc2cc3c(cc2s1)OCO3	5.4	-17.3	11.5	16.0	103.6	/	/
SMILES	VLA-4 inh	PREPL inh	GASC-1 inh	GRK2 aptamer HTS	Pemphigus Ab inh	GRK2 CP1	Aptamer quench SP	others
COc1ccc2[nH]c3c(c2c1)CCNC3=O	26.0	-8.0	12.7	0.0	98.5	/	/
O=C(Nc1c(C(=O)N2CCCC2)cnn1-c1ccccc1)c1cccc(F)c1	4.2	1.6	-7.5	2.0	97.8	/	/
O=S(=O)(Nc1nc2cc3c(cc2nc1Cl)OCCO3)c1ccccc1	-22.2	-1.2	0.9	48.0*	96.9	1.3	100.4
C/C(=N/NC(=O)COc1ccc(C(C)(C)C)cc1)c1ccc(N2CCOCC2)cc1	/	/	/	/	99.5	/	/
COc1ccc(CN2CCN(C(=O)CCC(=O)Nc3nnc(C4CCCCC4)s3)CC2)cc1F	6.1	-4.3	-3.5	0.0	102.5	/	/
O=C(CSc1nnc(NC(=O)Cc2ccccc2)s1)NCc1ccco1	11.1	2.2	0.8	60.0*	123.0	-0.6	92.4
COc1ccc(-n2nc3c(N4CCC(C(=O)NCc5ccccc5C)CC4)nnc(C)c3c2C)cc1	31.5	39.3	21.3	0.0	/	/	/
COc1cccc(C2=NO[C@@H]3C(=O)N(c4ccc5c(c4)OCCO5)C(=O)[C@H]23)c1OC	10.7	4.5	-2.3	3.0	94.9	/	/	GRK2 CP2=1.1;FAM quench SP=102.0
COc1cccc(CC2(CO)CCCN(Cc3cn[nH]c3-c3ccc(F)cc3)C2)c1 (stereo not drawn)	8.8	8.9	-2.6	0.0	109.5	-3.0	103.6
CC(C)(C)OC(=O)[C@H](Cc1ccccc1)NC(=O)c1[nH]cnc1C(=O)Nc1cccc(Cl)c1	-22.8	8.6	1.2	0.0	103.4	-1.7	97.6
Cc1cc(CNC(=O)CC2C(=O)NCCN2Cc2ccc(-c3ccccc3)cc2)nn1C (stereo not drawn)	3.6	27.5	5.3	3.0	88.6	-15.2	95.9
COC(=O)c1cccc(NC(=O)CSc2nnc(C)n2Cc2ccccc2)c1	28.8	-16.2	-13.6	3.0	98.5	/	/
Cc1ccc(-c2nn(-c3ccccc3)cc2/C=C/C(=O)OCC(=O)NC2CC2)o1	-3.0	15.4	-23.1	78.0*	102.1	-4.8	101.9
Cc1cc(C)nc(SCC(=O)NN)n1	4.9	21.3	3.3	0.0	107.2	/	/
CC1CCCC(NC(=O)COC(=O)c2cc(S(=O)(=O)N3CCOCC3)ccc2F)C1C (stereo not drawn)	15.1	-4.5	/	60.0*	98.6	0.8	101.5
CCCCCC(=O)Nc1ccc(N2CCOCC2)c(S(=O)(=O)Nc2ccc(OC)cc2)c1	25.6	4.2	4.9	82.0*	104.0	-19.1	94.4
O=C(CSc1nncn1-c1ccccc1)c1c[nH]c2ccccc12	-23.1	17.9	25.6	51.0*	106.3	6.0	108.9
Cc1cccc(NC(=O)c2nc[nH]c2C(=O)N[C@@H](Cc2ccccc2)C(=O)OC(C)(C)C)c1	22.7	-1.7	9.5	2.0	101.8	/	/
